aSyn yeast inh = inhibitors of alpha-synuclein toxicity in yeast | Yeast expressing alpha-synuclein, growth rescue, BacTiter-Glo, 24 h | Potency, µM (doses to about 46.1 µM), for the others: at the top dose growth rescue (activation), actives largely listed as activators | 370,000 compounds, 0.14% hits | AID 652106; note: potency is the fitted concentration of half-maximal effect; % of control where 0% means no effect; nearly all actives have a fitted effect of over 65% in size
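Screening used galactose-induced yeast with toxic alpha-synuclein levels, exposed to compound for 24 hr at 30 deg C. Cell growth, read with BacTiter-Glo luminescence, gave the measured signal.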
FUS suppressor = rescues growth of FUS-expressing yeast; S. cerevisiae FUS-expressing, growth rescue, OD600, 24 h; AID 1347120; Potency, µM (top dose mostly 76.6 µM), usual class: activators; 390,000 compounds, 0.24% hits;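 note: potency is the fitted concentration of half-maximal effect; plate controls were DMSO vehicle for no effect and reference control for full effect; nearly all actives have a fitted effect of over 55% in size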
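Compound concentration series was pinned onto galactose-induced FUS-expressing yeast seeded at OD 0.005. Plates sat 24hr at 30C; absorbance at 600 nm gave growth. DMSO served as background control.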
TDP43 rescue = TDP-43 toxicity inhibition in yeast; TDP-43 expressing yeast growth rescue, BacTiter-Glo, 24 h; AID 652104; 410,000 compounds, 1.8% hits; Potency, µM (titrated, usually from 46.1 µM), without a hit: at the top dose growth rescue (activation), most hits filed as activators; note: potency is the fitted concentration of half-maximal effect; % of control where 0% means no effect; nearly all actives have a fitted effect of over 50% in size
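Yeast expressing TDP-43 (pregrown in raffinose, seeded at OD600=0.02 in galactose medium) exposed to compounds 24 hr at 30 deg C. Growth read by BacTiter-Glo luminescence; rescue of toxicity appears as increased signal.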
pAkt inh = blocks phosphorylation of Akt; Neuro2A IGF-stimulated pAkt S473 HTRF, 20 min; stronger effect = lower value; activity change, % for hits at 50 µM; 360,000 compounds, 0.32% hits; AID 651550; in the data active = activity change below about -80%; inconclusive = mostly about -51% to -80%; note: % is set by controls: 0 for no effect and ±100 for the full control effect
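Single-point screen (50 µM final compound) in Neuro2A cells stimulated 20 min with 6 nM IGF at 37 deg C. After lysis, Ser473-phosphorylated Akt read by HTRF (ex 330 nm, em 615/665 nm) as the 665/615 ratio.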
Abeta rescue = A-beta toxicity reversal in yeast; AID 1347071; yeast expressing A-beta42, growth rescue, OD600, 48 h; response scale: 0% DMSO, 100% iron-clioquinol control; 410,000 compounds, 0.063% hits; Potency, µM (top dose mostly 46.1 µM), actives largely listed as activators; note: potency is the fitted concentration of half-maximal effect; nearly all actives have a fitted effect of over 55% in size
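Yeast A-beta toxicity model in growth medium with pinned compounds, 48 h at 30 C; growth read as absorbance at 600 nm. Normalized to FeCl3/clioquinol equimolar mix (positive) and DMSO (negative).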
The depositor's hits bear a star; i = inactive; u = inconclusive; x = no result given; [ ] = remark or other dose. Sampled rows, rich in hits. Any-hit rate of the full collection: about 2.3%. Unless noted, calls come from the whole dose curve; as a rule, active = well fitted curve in the direction sought with a large enough effect; inconclusive = small, poorly fitted or top-dose-only effect, or another doubt; inactive = no such curve, though single readings can be large; an effect the other way counts as inactive or inconclusive.

SMILES	aSyn yeast inh	FUS suppressor	TDP43 rescue	pAkt inh	Abeta rescue
COc1ccc(NC(=O)C2Cc3c(-c4ccc5c(c4)OCO5)ccnc3O2)cc1 (centres undefined)	15%	i	25µM*	i	i
Cc1noc2ncnc(N3CCN(c4ccccc4F)CC3)c12	u	i	22µM*	x	i
Cc1cccc(NC(=O)c2ccc(-n3cccn3)c([N+](=O)[O-])c2)c1	-9%	i	-1%	-116%*	i
CN(C)S(=O)(=O)c1ccc(C(=O)NCCSc2c(-c3ccc(Br)cc3)[nH]c3ccccc23)cc1	x	i	15%	x	i
CCCCNC(=O)Cn1c(=O)cc(C)c2c(C)nn(-c3cccc(Cl)c3C)c21	x	i	2%	x	i
Cc1cc(Cl)ccc1OCCCC(=O)N1CCN(S(=O)(=O)c2ccccc2)CC1	18%	i	14µM*	i	i
COc1cc(/C=C/[N+](=O)[O-])ccc1OC(=O)/C=C/c1ccc(F)cc1	-18%	i	0.71µM*	i	i
CSc1ccccc1NC(=O)C1(C)CCN1C(=O)Cc1ccc(Cl)cc1Cl (centres undefined)	9%	i	0%	i	i
Cc1nc2ccc(C(=O)Nc3ccccc3Cl)cc2s1	0%	i	11µM*	i	i
COc1ccc(C2C(C(=O)Nc3ccccc3OC)=C(C)Nc3c(C(=O)Nc4ccccc4)cnn32)c(OC)c1 (centres undefined)	x	i	2%	x	i
CCn1c(=N)c(C(=O)NC)cc2c(=O)n3cccc(C)c3nc21	-8%	i	-5%	i	i
COc1ccccc1CCNC(=O)C(=O)NCC(c1ccc2c(c1)OCO2)N1CCOCC1 (centres undefined)	x	i	-6%	x	i
COc1cccc(Cn2c(CNS(=O)(=O)c3ccc(F)c(Cl)c3)nc3cccnc32)c1	x	i	-12%	x	i
COc1ccc(-c2cnc(C)o2)cc1S(=O)(=O)Nc1ccc(OC(F)(F)F)cc1	x	i	22µM*	x	i
O=C(CN1CCC(Cc2ccccc2)CC1)Nc1ccc2c(c1)OCCO2	0%	i	3%	i	i
Cc1ccc(S(=O)(=O)NCCC(=O)Nc2ccc(C)cc2C(=O)c2ccccc2)cc1	19%	i	22µM*	i	i
O=C1CC(c2ccc3c(c2)OCCO3)Oc2ccccc21 (centres undefined)	-7%	i	14µM*	i	i
CC(=O)N1CCc2cc(Br)cc(S(=O)(=O)N3CCC(C(=O)Nc4cccc(C)c4C)CC3)c21	x	i	0%	x	i
COc1ccc(Cc2c(-c3cccc(Cl)c3)nc3ccc(Cl)cn23)c(C)c1	8%	i	35µM*	i	i
COc1cc2cc(CCCOC(=O)c3ccc(F)cc3)oc(=O)c2cc1OC	-5%	i	20µM*	i	i
CC(=O)C1=C(O)C(=O)N(CC(=O)O)C1c1ccccc1Cl (centres undefined)	-10%	i	15%	i	i
O=C(N/N=C/c1ccc(O)cc1)NC12CC3CC(CC(C3)C1)C2	-8%	i	11µM*	i	i
N#Cc1cccc(S(=O)(=O)N2CCN(S(=O)(=O)c3ccc4c(c3)OCCO4)CC2)c1	-6%	x	x	x	x
Cc1cc(C(F)(F)F)n2nc(C(=O)O)c(Cl)c2n1	5%	i	6%	i	i
Cc1cc(C(=O)C(C)Sc2cccc[n+]2[O-])c(C)n1-c1ccc(Cl)cc1 (centres undefined)	2.8µM*	i	u	i	i
SMILES	aSyn yeast inh	FUS suppressor	TDP43 rescue	pAkt inh	Abeta rescue
Cn1nc(C(C)(C)C)cc1C(=O)N1CCCCC1c1cc(C(=O)Nc2cccc3c2CCCC3)no1 (centres undefined)	8%	32µM*	7%	x	i
CCCSc1ncc(Cl)c(C(=O)N2CCN(c3cccc(Cl)c3)CC2)n1	x	i	u	x	i
NC(=O)COc1ccccc1	-7%	i	0%	i	i
O=C1c2nccnc2C(=O)N1Cc1ccccc1	13µM*	x	-10%	i	i
COc1ccccc1CNC(=O)COc1ccc(C)cc1	23%	i	11µM*	i	i
O=C(CN1CC[n+]2c(-c3cccs3)csc21)c1ccc(-c2ccccc2)cc1	-11%	i	3.5µM*	i	i
Cc1ccc(C2(C)NC(=O)N(CC(=O)N3c4ccccc4NC(=O)CC3C)C2=O)cc1 (centres undefined)	3.5µM*	i	-5%	i	i
